Laboratory results as given in PubChem BioAssay (NCATS).
Where “and” joins values, the source holds several entries; their conditions need not be identical. Identical values can stand only once. Results filed as inconclusive are left out. Calls of active or inactive are those of the source. Unless noted, calls follow the shape of the dose curve; as a rule, active = well fitted curve in the direction sought with a large enough effect; inconclusive = small, poorly fitted or top-dose-only effect, or another doubt; inactive = no such curve, though single readings can be large; an effect the other way counts as inactive or inconclusive.

Experiments:
[1] = Cell Viability - HepG2 (AID 433; calls by dose curve;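 also: potency is read from the fitted curve at half-maximal effect; potency for ATP loss meaning cytotoxicity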); conditions: qHTS
Outline: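 HepG2 cells, 1500 per well, treated 40 hr at 37 °C in complete medium; viability from intracellular ATP by CellTiter-Glo luminescence. Normalized to DMSO and 100 uM tamoxifen; AC50 from Hill fit of qHTS concentration-response.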

[2] = Cell Viability - MRC5 (AID 434; calls by dose curve;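 also: potency is read from the fitted curve at half-maximal effect; potency reflects cytotoxicity seen as loss of intracellular ATP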); conditions: MRC5 lung fibroblast viability, qHTS
Outline: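 MRC5 normal human lung fibroblasts (1500/well) were treated with compounds for 40 hr at 37 °C in complete medium, and viable cells were measured as intracellular ATP by CellTiter-Glo luminescence. AC50 came from Hill fits, normalized to DMSO and 100 uM tamoxifen.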

[3] = biological target: Mitogen-activated protein kinase 10 (Mus musculus) (UniProt Q61831); experiment: JNK3 AlphaScreen Assay (AID 530; active = well fitted curve in either direction with a large enough effect, not every such curve was filed as active;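 also: kinase came from lysate of stimulated human HepG2 cells; signal reports phosphorylation of biotinylated GST-cJun 1-79 at Ser73 with 10 µM ATP; % is scaled to controls: 0 for no effect and ±100 for the full control effect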); conditions: JNK3 lysate, c-Jun phosphorylation; series mostly up to 57.1 µM
Outline: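 JNK3 came from HepG2 lysates pre-activated with IL-1beta and TNF-alpha and phosphorylated biotinylated GST-cJun (1-79) at 10 uM ATP, pH 7.6, room temperature. Compounds were titrated. AlphaScreen signal used anti-phospho-cJun (Ser73) antibody.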

[4] = Cell Viability - HUV-EC-C (AID 542); conditions: HUV-EC-C endothelial cell viability, qHTS; series mostly up to 92.2 µM; also: % is scaled to controls: 0 for no effect and ±100 for the full control effect; nearly all actives have a fitted effect of over 35% in size
Outline: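 Decrease in cellular ATP, quantified by luciferase luminescence, reflects toxicity in normal human vascular endothelial HUV-EC-C cells given compound for 40 hr in complete culture medium. Values are AC50s from concentration-response curves.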

[5] = Cell Viability - SH-SY5Y (AID 544); conditions: SH-SY5Y neuroblastoma cell viability; viability change, negative = cytotoxic: at 92.2 µM (top of the series); also: nearly all actives have a fitted effect of over 55% in size
Outline: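 Cytotoxicity is scored as a concentration-dependent fall in intracellular ATP in human SH-SY5Y cells treated 40 hr in complete culture medium. Potency is expressed as AC50 from a Hill equation fit.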

[6] = Cell Viability - Renal Proximal Tubule (AID 545); conditions: renal proximal tubule cells viability; at 91.7 µM (top of the series), primary cells of rat origin unless noted; also: nearly all actives have a fitted effect of over 40% in size
Outline: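 Rat renal proximal tubule primary cells, 1000/well, exposed to compounds for 40 hr at 37 °C in complete medium; cellular ATP read by CellTiter-Glo luminescence. AC50 from concentration-response fitted with standard Hill equation.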

[7] = Cell Viability - Mesenchymal (AID 546); conditions: mesenchymal cells viability, qHTS; series mostly up to 91.7 µM;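 also: cells exposed to compound for 40 hours before reading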
Outline: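 Normal human renal glomerulus-derived kidney mesenchymal cells, 1000 per well in complete medium, were treated with compounds for 40 hr at 37 °C. Viability was read as intracellular ATP by CellTiter-Glo luminescence; AC50 values came from Hill-equation fits of qHTS concentration-response data.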

[8] = Cellular Toxicity (caspase-3) HUV-EC-C (AID 656); conditions: HUV-EC-C cells, caspase-3 activation (apoptosis), vehicle = 0, 100 µM tamoxifen = 100%; series mostly up to 92.2 µM
Outline: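 HUV-EC-C cells (1000/well) in complete medium, compound-treated 16 h at 37 °C; caspase-3/7 activity read by Caspase-Glo 3/7 luminescence. Normalized to DMSO (basal) and 100 uM tamoxifen (100%); AC50 from Hill-equation concentration-response fits.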

[9] = Cellular Toxicity (caspase-3) SHSY5Y (AID 657); conditions: SH-SY5Y caspase-3 activation, DMSO zero, 10 µM staurosporine = 100%; series mostly up to 91.7 µM
Outline: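 SH-SY5Y human neuroblastoma cells, 1500/well, exposed to compound for 16 hours at 37 °C in complete medium. Caspase-3/7 activity read by Caspase-Glo luminescence after 1 hr at room temperature, normalized to DMSO and 10 uM staurosporine; AC50 from Hill fit.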

[10] = Cellular Toxicity (caspase-3) MRC-5 (AID 659); conditions: MRC-5 cells, luminescence, normalized: DMSO 0%, 10 µM staurosporine 100%; series mostly up to 91.7 µM
Outline: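 Luminescence from caspase-cleaved aminoluciferin substrate (Caspase-Glo 3/7, 1 hr RT) reports caspase 3/7 activity in MRC-5 lung fibroblasts after 16 hr compound exposure. Normalized to DMSO basal and 10 uM staurosporine as 100%; AC50 from Hill fits.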

[11] = Cellular Toxicity (caspase-3) Mesangial (AID 660); conditions: mesangial cells, normalized: DMSO 0%, 100 µM tamoxifen 100%; series mostly up to 91.7 µM;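 also: cells exposed to compound for 16 h before the caspase read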
Outline: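 Concentration-response qHTS: compound-induced rise in caspase 3/7 luminescence in human mesangial cells after 16 h, normalized to DMSO and 100 uM tamoxifen controls.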

[12] = Cell Viability - LYMP1-002 - Assay at 16 hr (AID 948); conditions: LYMP1-002 lymphoblastoid cell viability; series mostly up to 92.2 µM;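 also: 0% = DMSO alone and full effect = 92 µM tetraoctylammonium bromide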
Outline: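 LYMP1-002 human lymphoblastoid cells, 2500/well, were treated with compounds for 16 hr at 37 C in complete medium. Viability was read as intracellular ATP by CellTiter-Glo luminescence, and AC50 was derived from a Hill fit to concentration-response data.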

[13] = MultiTox-Fluor Cytotoxicity Assay - LYMP1-003 - Dead Cells (AID 961); conditions: LYMP1-003 lymphoblastoid cells, dead-cell protease fluorescence; series mostly up to 92.2 µM;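 also: 0% = DMSO and 100% = tetraoctylammonium bromide; nearly all actives have a fitted effect of over 70% in size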
Outline: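 Human lymphoblastoid LYMP1-003 cells (2500/well) were treated with compounds for 16 hr at 37 C in complete medium. Dead-cell protease release was read by bis-AAF-R110 fluorescence (Ex/Em 485/520). AC50 came from Hill fits, normalized to DMSO and 15 uM tetraoctylammonium bromide.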

[14] = Cell Viability - LYMP1-003 - Assay at 24 hr (AID 963); conditions: LYMP1-003 lymphoblastoid cell viability; series mostly up to 92.2 µM;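 also: plate controls were DMSO only for no effect and tetraoctylammonium bromide positive control for full effect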
Outline: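 Acute toxicity in LYMP1-003 lymphoblastoid cells: 24 hr compound treatment at 37 C, ATP measured with CellTiter-Glo after 30 min at room temperature. AC50 derived by fitting the Hill equation to qHTS titrations.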

[15] = Cell Viability - LYMP2-015 (AID 971); conditions: LYMP2-015 lymphoblastoid cell viability; series mostly up to 92.2 µM;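 also: cells exposed to compound for 24 h; 0% = DMSO only and full effect = 92 µM tetraoctylammonium bromide; nearly all actives have a fitted effect of over 55% in size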
Outline: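 Acute toxicity was scored as a concentration-dependent drop in intracellular ATP in lymphoblastoid cells after 24 hr compound exposure in complete medium. Detection used CellTiter-Glo luciferase luminescence.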

[16] = Cell Viability - LYMP2-025 (AID 976); conditions: LYMP2-025 lymphoblastoid cell viability; series mostly up to 92.2 µM;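 also: cells exposed to compound for 24 h at 37 °C; plate controls were DMSO only for no effect and tetraoctylammonium bromide control for full effect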
Outline: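 In qHTS format, LYMP2-025 lymphoblastoid cells in complete culture medium received compound for 24 hr; ATP-based CellTiter-Glo signal gave viability, with AC50 derived by Hill equation.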

[17] = qHTS Assay for Identification of Small Molecule Inducers of Hypoxia Response (AID 2120; active = well fitted curve in the direction sought with a large enough effect in the signal ratio, with a control signal flat, not every such curve was filed as active; the % refers to the signal ratio; also: 0% is about no effect); conditions: hypoxia response reporter cells, beta-lactamase ratio readout; series mostly up to 104 µM
Outline: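 Induction of beta-lactamase reporter activity was measured in CellSensor HRE-bla ME-180 cells after 17 h compound treatment at 37 degrees C, using CCF4 substrate and the 460nm/530nm emission ratio to derive AC50 values.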

[18] = qHTS assay for small molecule agonists of the antioxidant response element (ARE) signaling pathway measured by Nrf2-dependant transcriptional activity - cell viability counter screen (AID 720653; active = well fitted curve in the direction sought with a large enough effect in the repeat runs; an effect the other way counts as inactive or inconclusive; also: % is scaled to controls: 0 for no effect and ±100 for the full control effect); conditions: ARE-bla HepG2 viability, CellTiter-Glo ATP luminescence, 16 h; stronger effect = lower value
Outline: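 ARE-bla HepG2 cells (2,000/well) rested 5 hrs at 37C/5% CO2, then exposed to compounds in DMSO for 16 hrs. Viability was read in the same wells as intracellular ATP by luminescence, 30 min at room temperature after reagent addition.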

[19] = qHTS assay for cell viability of HEK293 cells (AID 743288); conditions: ATP luminescence (CellTiter-Glo), 18 h; max response: stronger effect = lower value; also: % is scaled to controls: 0 for no effect and ±100 for the full control effect; nearly all actives have a fitted effect of over 50% in size
Outline: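 Parental HEK293 cells, 2,000 per well, preincubated at least 5 h at 37 C, then exposed to compounds in DMSO for 18 h at 37 C. Viability by CellTiter-Glo ATP luminescence after 30 min at room temperature.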

[20] = qHTS assay for cell viability of the p53RE-bla HCT-116 cell line (AID 743292); conditions: p53RE-bla HCT-116 viability, ATP luminescence, 16 h; series mostly up to 95 µM; also: % is scaled to controls: 0 for no effect and ±100 for the full control effect; nearly all actives have a fitted effect of over 55% in size
Outline: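 Readout: CellTiter-Glo luminescence after 30 min RT. Treatment: compounds in DMSO, 16 h, 37 C. Cells: CellSensor p53RE-bla HCT-116, 4,000/well, preincubated 5 h.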

C=CC(=O)OCC
inactive: Potency [1] > 92 µM | Potency [2] > 92 µM | outcome [3] | Potency [4] | Potency [5] | activity change, negative = cytotoxicity [6] 0.0849% | outcome [7] | outcome [8] | outcome [9] | outcome [10] | outcome [11] | Potency [12] | Potency [13] | Potency [14] | Potency [15] | Potency [16] | outcome [17] | max response [18] -9.08% | max response [19] -0.244% | Potency [20]

C[N+](C)(C)Cc1ccccc1
inactive: Potency [1] > 92 µM | Potency [2] > 92 µM | outcome [3] | Potency [4] | Potency [5] | activity change, negative = cytotoxicity [6] 0.397% [at 91.7 µM] | outcome [7] | outcome [8] | outcome [9] | outcome [10] | outcome [11] | Potency [12] | Potency [13] | Potency [14] | Potency [15] | Potency [16] | outcome [17] | max response [18] -0.49% and -11.3% | max response [19] 3.84% and -11.6% | Potency [20]

CCCSC(=O)Cl
inactive: Potency [1] > 92 µM | Potency [2] > 92 µM | outcome [3] | Potency [4] | Potency [5] | activity change, negative = cytotoxicity [6] -6.97% | outcome [7] | outcome [8] | outcome [9] | outcome [10] | outcome [11] | Potency [12] | Potency [13] | Potency [14] | Potency [15] | Potency [16] | outcome [17] | max response [18] -4.21% | max response [19] -1.07% | Potency [20]

CCN1C[C@@]2(COC)[C@H]3[C@@H](OC)[C@H]4C1[C@@]3([C@H](OC)C[C@@H]2O)[C@H]1C[C@@]2(O)[C@@H](OC(=O)c3ccccc3)[C@@H]1[C@@]4(OC(C)=O)[C@H](O)[C@@H]2OC
inactive: outcome [3]
